In PubChem BioAssay:
The source made the active and inactive calls. No rule for the calls is given here.

The molecules below were run against Pantothenate synthetase (Mycobacterium tuberculosis (strain ATCC 25618 / H37Rv)) (UniProt P9WIL5) (assay: Coupled enzyme confirmation of inhibitors against recombinant Mtb PanC (AID 375;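 also: 0% = full reaction with vehicle and 100% = no enzyme background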)). Conditions: coupled enzyme assay; at 10 µM, stronger effect = higher value.
Chain of Pantothenate synthetase (Mycobacterium tuberculosis (strain ATCC 25618 / H37Rv)) (P9WIL5 whole entry, looked up): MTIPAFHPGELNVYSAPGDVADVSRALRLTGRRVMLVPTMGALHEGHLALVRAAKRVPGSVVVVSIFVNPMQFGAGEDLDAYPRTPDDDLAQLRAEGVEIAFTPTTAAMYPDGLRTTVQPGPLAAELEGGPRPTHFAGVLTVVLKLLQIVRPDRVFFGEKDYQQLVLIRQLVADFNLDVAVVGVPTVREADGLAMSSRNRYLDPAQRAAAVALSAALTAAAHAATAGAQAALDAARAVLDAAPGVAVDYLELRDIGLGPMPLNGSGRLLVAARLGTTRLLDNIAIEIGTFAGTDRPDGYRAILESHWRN
For COc1ccc(CNC(=O)c2ccc(CN3CCOCC3)cc2)cc1, the inhibition was 8% (inactive).
In the case of COc1ccc(Cc2nc3ccc(S(N)(=O)=O)cc3[nH]2)cc1OC, the inhibition was 0% (inactive).
In the case of COc1ccc(S(=O)(=O)N2CCOCC2)cc1C(=O)Nc1cc(C)on1, the inhibition was 0% (inactive).
For Cc1ccc(C(=O)CC2(O)C(=O)N(C)c3ccc(Br)cc32)c(C)c1 (stereo not given), the inhibition was 0% (inactive).
For CCCc1ccc(C(C)NC(=O)c2cnccn2)cc1 (stereo not given), the inhibition was 0% (inactive).
For COC(=O)N1CC(c2ccccc2)CC1=O (stereo not given), the inhibition was 4% (inactive).
For O=C1CCCc2c1cc(C(=O)NCCCN1CCOCC1)c(=O)n2-c1ccc(Cl)cc1, the inhibition was 0% (inactive).
For Cc1ccccc1OCCn1c(=O)oc2ccccc21, the inhibition was 2% (inactive).
In the case of COCCCNC(=O)CSc1nc2ccc(N3CCOCC3)cc2c(=O)n1CCc1ccccc1, the inhibition was 0% (inactive).
In the case of COc1ccc(C2N(C(=O)c3ccccc3)CCN2C(=O)c2ccccc2)cc1, the inhibition was 0% (inactive).
For CCOc1c(C)cc2[nH]c(CCC(=O)O)nc2c1C, the inhibition was 0% (inactive).
For C[C@]12CC[C@@H]3c4ccc(OS(=O)(=O)O)cc4CC[C@H]3[C@@H]1CCC2=O, the inhibition was 0% (inactive).
CCOC(=O)C1CCN(c2c(N3CCCCCC3)c(=O)c2=O)CC1 was tested, and the inhibition was 2% (inactive).
Cc1cc2oc(C(=O)NC3CCS(=O)(=O)C3)c(C)c2cc1C (stereo not given) was tested, and the inhibition was 0% (inactive).
CCOC(=O)CSc1nc2ccccc2c(=O)n1NC(=O)c1ccccc1 was tested, and the inhibition was 1% (inactive).
With CC(C)(C)NC(=O)CN(Cc1cccs1)C(=O)c1csnn1 the inhibition was 0% (inactive).
With COc1ccccc1C1C(C(C)=O)=C(O)C(=O)N1CCc1ccccc1 (stereo not given) the inhibition was 8% (inactive).
CC1(C)Cc2nc3oc4c(N(CCO)Cc5ccccc5)ncnc4c3cc2CO1 was tested, and the inhibition was 0% (inactive).
COC(=O)CC1C(=O)NCCN1C(=O)NC1CCCCC1 (stereo not given) was tested, and the inhibition was 1% (inactive).
O=c1c2c(-c3ccccc3)csc2nc2n1CCC2 was tested, and the inhibition was 0% (inactive).
In the case of COc1ccc(OCC(=O)N2CCN(C(=O)c3cccs3)CC2)cc1, the inhibition was 5% (inactive).
In the case of COc1cccc(NC(=O)COC(=O)c2ccco2)c1, the inhibition was 0% (inactive).
For N#Cc1cn(CC(=O)N2CCCC2)c2ccccc12, the inhibition was 0% (inactive).
With O=C(NCc1ccco1)c1ccccc1Nc1ccc(F)cc1 the inhibition was 0% (inactive).
For COc1ccc(OC)c(NC(=O)c2cn(C)c(=O)c3cc(OC)c(OC)cc23)c1, the inhibition was 1% (inactive).
For CC1CN(CC(O)COc2ccc(C(C)C)cc2)CC(C)O1 (stereo not given), the inhibition was 0% (inactive).
With O=C(CN(c1ccccc1)S(=O)(=O)c1ccccc1)N1CCN(Cc2ccc3c(c2)OCO3)CC1 the inhibition was 0% (inactive).
COc1cccc(C(=O)CN2CCC(NC(=O)NC3CCCCC3)CC2)c1 was tested, and the inhibition was 6% (inactive).
With CC1(C)CC(=O)C(C=NCCc2ccc(S(N)(=O)=O)cc2)=C(O)C1 the inhibition was 0% (inactive).
For O=C(NCC1CCCO1)C1CCCN(S(=O)(=O)c2cccc3nsnc23)C1 (stereo not given), the inhibition was 4% (inactive).
For COC(=O)C1=C(C)NC(=O)C1(NC(=O)c1cccnc1)C(F)(F)F (stereo not given), the inhibition was 0% (inactive).
For CCn1c(=O)c2cc(S(=O)(=O)NCc3ccccc3)ccc2n(CC)c1=O, the inhibition was 0% (inactive).
In the case of O=c1c2cc(N3CCOCC3)ccc2[nH]c(=S)n1CCCN1CCCC1, the inhibition was 13% (inactive).
For O=C(O)C1CC(=O)N(CCOc2ccccc2)C1 (stereo not given), the inhibition was 8% (inactive).
With CCOC(=O)c1c(C)[nH]c(C(=O)CSc2nc3ccccc3o2)c1C the inhibition was 0% (inactive).
CSC(=O)CC(=O)NC(=O)c1ccccc1 was tested, and the inhibition was 1% (inactive).
For CCN(CCNC(=O)C1CCN(S(=O)(=O)CC)CC1)c1ccccc1, the inhibition was 2% (inactive).
COCCN1CCN(c2c(C)c(C)nc3cc(-c4cccc(OC)c4)nn23)CC1 was tested, and the inhibition was 0% (inactive).
For CCOC(=O)N1CCC(NC(=O)CCc2c(C)nc3c(c(C)nn3C(C)(C)C)c2C)CC1, the inhibition was 7% (inactive).
In the case of CCN(CC)C(=O)C1CCCN(c2ncnc3c2cnn3-c2ccc(Cl)cc2)C1 (stereo not given), the inhibition was 4% (inactive).
